# Source: PubChem BioAssay (NCI)
# Compounds without any hit were thinned out: in the full panel of roughly 83,000, 20% have a hit.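 Treatment: one concentration, 48 hours, 96-well format. Scoring: percent growth, with anything below 10 considered active.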 Values without a mark were called inactive. Active and inactive are the calls of the source.
# Test system: HCT-15 colon
# Test: NCI-60 one-dose screen, 48 h (100 = growth as untreated, 0 = no growth, -100 = all killed)
# Conditions: 10 µM unless noted
row,Compound,growth
1,Cc1ccc2c(c1)C(=O)/C(=C/c1ccc(OCC(=O)c3ccccc3)cc1)O2,75.3%
2,O=C1C2CC=CCC2C(=O)N1CNc1ccc(Cl)cc1 (stereo not drawn),89.6%
3,O=C1C[C@H](Sc2nc(-c3ccc(F)cc3)cc(C(F)(F)F)n2)[C@H]2CO[C@@H]1O2,63.1%
4,CCN(CC)CCCNc1cccc2c(SCc3ccccc3)ccnc12,81.1%
5,Cc1cc(=O)oc2cc(Oc3nc(-c4cccs4)cn4c(-c5cccs5)cnc34)ccc12,72.9%
6,CCCCN(CCCC)Cc1c(C)[nH]c2cc(OC)ccc2c1=O,107%
7,CCCCCCCCCCCCCC1=NCCN1CCO,47.2%
8,CCN1CCN(Cc2ccc(NC(=O)Nc3nc4ccc(Oc5ccnc(C(=O)NC)c5)cc4s3)cc2C(F)(F)F)CC1,-55.8% (active)
9,CCCCN(CCCC)CCC(C)(O)c1cc2ccccc2c2ccccc12 (stereo not drawn),82.2%
10,CCCCN(CC)CCCCCCCCCCN1CCCc2cc(OC)ccc21,38.1%
11,N#Cc1ccc(NC(=O)Nc2ccc(Cc3ccc(NC(=O)Nc4ccc(C#N)cc4)cc3)cc2)cc1,25.9%
12,Clc1nc(Cl)c2c3c(sc2n1)CCCC3,26.7%
13,CCN(CC)c1ccc(/C=C/C2=[N+](C)c3ccccc3C2(C)C)cc1,41.1%
14,COc1ccc(OCC(=O)Nc2ccc(-c3nc4ccccc4s3)cc2C)cc1,85.9%
15,COc1cc(-c2nc3ccccc3s2)ccc1NC(=O)COc1ccc(Cl)cc1,85.8%
16,CCN(CC)CC(O)CNc1c2ccc([N+](=O)[O-])cc2nc2cc(OC)c(OC)cc12 (stereo not drawn),11.9%
17,Cc1ccc(/C=C2\Oc3cc(OCC(=O)c4ccc(Cl)cc4)ccc3C2=O)cc1,93.1%
18,O=c1c(/C=C/c2ccco2)nnc(SCCN2CCOCC2)n1/N=C/c1ccc([N+](=O)[O-])cc1,99%
19,CNC(=O)c1cc(Oc2ccc3nc(NC(=O)Nc4ccc(CN5CCOCC5)c(C(F)(F)F)c4)sc3c2)ccn1,24.5%
20,Cc1ccc(SCN2CCN(c3cccc(Cl)c3)CC2)cc1,93.1%

row,Compound,growth
1,COC1=CC(=O)C(OC)=C(OC)C1=O,102%
2,CN(CC(=O)N(Cc1ccc(C2CCCCC2)cc1)c1ccc(C(=O)NO)cc1)S(=O)(=O)c1c(F)c(F)c(F)c(F)c1F,-35.4% (active)
3,O=C1Nc2c(ccc(Cl)c2Cl)/C1=C/c1cc(Br)c(O)c(Br)c1,52.4%
4,Oc1ccccc1N=Cc1c(O)ccc2ccccc12,77.8%
5,c1ccc(CSc2ncnc3nc[nH]c23)nc1,103%
6,CCN(CC)c1ccc(CNc2cc(C)nc3ccc(OC)cc23)cc1,79.1%
7,CN(C)c1ccc(/C=C(\C#N)c2nc3ccccc3s2)cc1,106%
8,CC1CN(Cc2ccco2)C(=S)N(c2ccccc2)C1=O (stereo not drawn),98.2%
9,C=C1CC[C@@H]2[C@](C)(COC(C)=O)[C@H](OC(C)=O)CC[C@@]2(C)[C@@H]1CC(NCc1ccc(F)cc1)C1=CCOC1=O (stereo partly drawn),37%
10,O=C(O)c1cccnc1Br,97.6%
11,C=CC[N+]1(CC)CCN=C1CCCCCCCCCCCCCCCCC (stereo not drawn),-88.6% (active)
12,O=C1/C(=C\c2cn(C(=O)c3ccc(Cl)cc3)c3ccccc23)c2ccccc2N1c1c(Cl)cccc1Cl,66.3%
13,CSc1[nH]c2ncnc(N)c2c1C#N,99%
14,Cn1c2ccccc2c2c3c(c4c5ccccc5[nH]c4c21)C(=O)N(N)C3=O,68.2%
15,CC(=O)CC(C)(C)c1ccc(Cl)cc1,101%
16,OC(c1cc(-c2ccccc2)nc2ccc(Cl)cc12)C1CCCCN1 (stereo not drawn),-12.3% (active)
17,CCN(CC)Cc1cc(Nc2c3ccccc3nc3cc(Cl)ccc23)ccc1O,-28.6% (active)
18,O=[N+]([O-])c1c(F)cccc1Nc1cccc(F)c1,104%
19,COc1ccc(-c2cn3c(-c4ccc(OC)cc4)cnc3c(Oc3ccc4c(C)cc(=O)oc4c3)n2)cc1,63.4%

# Test system: HT29 colon
# Test: as above
# Conditions: 10 µM unless noted
row,Compound,growth
1,Cc1ccc2c(c1)C(=O)/C(=C/c1ccc(OCC(=O)c3ccccc3)cc1)O2,101%
2,O=C1C2CC=CCC2C(=O)N1CNc1ccc(Cl)cc1 (stereo not drawn),96.3%
3,O=C1C[C@H](Sc2nc(-c3ccc(F)cc3)cc(C(F)(F)F)n2)[C@H]2CO[C@@H]1O2,75.5%
4,CCN(CC)CCCNc1cccc2c(SCc3ccccc3)ccnc12,-33.1% (active)
5,Cc1cc(=O)oc2cc(Oc3nc(-c4cccs4)cn4c(-c5cccs5)cnc34)ccc12,46.6%
6,CCCCN(CCCC)Cc1c(C)[nH]c2cc(OC)ccc2c1=O,93.9%
7,CCCCCCCCCCCCCC1=NCCN1CCO,10.1%
8,CCN1CCN(Cc2ccc(NC(=O)Nc3nc4ccc(Oc5ccnc(C(=O)NC)c5)cc4s3)cc2C(F)(F)F)CC1,1.79% (active)
9,CCCCN(CCCC)CCC(C)(O)c1cc2ccccc2c2ccccc12 (stereo not drawn),39.7%
10,CCCCN(CC)CCCCCCCCCCN1CCCc2cc(OC)ccc21,19.2%
11,N#Cc1ccc(NC(=O)Nc2ccc(Cc3ccc(NC(=O)Nc4ccc(C#N)cc4)cc3)cc2)cc1,52.5%
12,Clc1nc(Cl)c2c3c(sc2n1)CCCC3,11.3%
13,CCN(CC)c1ccc(/C=C/C2=[N+](C)c3ccccc3C2(C)C)cc1,10.7%
14,COc1ccc(OCC(=O)Nc2ccc(-c3nc4ccccc4s3)cc2C)cc1,91.7%
15,COc1cc(-c2nc3ccccc3s2)ccc1NC(=O)COc1ccc(Cl)cc1,34.9%
16,CCN(CC)CC(O)CNc1c2ccc([N+](=O)[O-])cc2nc2cc(OC)c(OC)cc12 (stereo not drawn),-48.7% (active)
17,Cc1ccc(/C=C2\Oc3cc(OCC(=O)c4ccc(Cl)cc4)ccc3C2=O)cc1,104%
18,O=c1c(/C=C/c2ccco2)nnc(SCCN2CCOCC2)n1/N=C/c1ccc([N+](=O)[O-])cc1,106%
19,CNC(=O)c1cc(Oc2ccc3nc(NC(=O)Nc4ccc(CN5CCOCC5)c(C(F)(F)F)c4)sc3c2)ccn1,45.3%
20,Cc1ccc(SCN2CCN(c3cccc(Cl)c3)CC2)cc1,110%

row,Compound,growth
1,COC1=CC(=O)C(OC)=C(OC)C1=O,107%
2,CN(CC(=O)N(Cc1ccc(C2CCCCC2)cc1)c1ccc(C(=O)NO)cc1)S(=O)(=O)c1c(F)c(F)c(F)c(F)c1F,0.552% (active)
3,O=C1Nc2c(ccc(Cl)c2Cl)/C1=C/c1cc(Br)c(O)c(Br)c1,56.6%
4,Oc1ccccc1N=Cc1c(O)ccc2ccccc12,82.9%
5,c1ccc(CSc2ncnc3nc[nH]c23)nc1,112%
6,CCN(CC)c1ccc(CNc2cc(C)nc3ccc(OC)cc23)cc1,9.05% (active)
7,CN(C)c1ccc(/C=C(\C#N)c2nc3ccccc3s2)cc1,100%
8,CC1CN(Cc2ccco2)C(=S)N(c2ccccc2)C1=O (stereo not drawn),93.4%
9,C=C1CC[C@@H]2[C@](C)(COC(C)=O)[C@H](OC(C)=O)CC[C@@]2(C)[C@@H]1CC(NCc1ccc(F)cc1)C1=CCOC1=O (stereo partly drawn),21.3%
10,O=C(O)c1cccnc1Br,109%
11,C=CC[N+]1(CC)CCN=C1CCCCCCCCCCCCCCCCC (stereo not drawn),-100% (active)
12,O=C1/C(=C\c2cn(C(=O)c3ccc(Cl)cc3)c3ccccc23)c2ccccc2N1c1c(Cl)cccc1Cl,103%
13,CSc1[nH]c2ncnc(N)c2c1C#N,97.9%
14,Cn1c2ccccc2c2c3c(c4c5ccccc5[nH]c4c21)C(=O)N(N)C3=O,60.3%
15,CC(=O)CC(C)(C)c1ccc(Cl)cc1,98.1%
16,OC(c1cc(-c2ccccc2)nc2ccc(Cl)cc12)C1CCCCN1 (stereo not drawn),-3.87% (active)
17,CCN(CC)Cc1cc(Nc2c3ccccc3nc3cc(Cl)ccc23)ccc1O,-38.3% (active)
18,O=[N+]([O-])c1c(F)cccc1Nc1cccc(F)c1,97.5%
19,COc1ccc(-c2cn3c(-c4ccc(OC)cc4)cnc3c(Oc3ccc4c(C)cc(=O)oc4c3)n2)cc1,25.4%
